Columns and labels:
Test in all cases: PBM; 200 nM protein, PBS
Details in all cases: dsDNA, one strand shown
CRX [1] = target: CRX (Homo sapiens, UniProt O43186 26-111)
CRX [2] = target: CRX (Homo sapiens, UniProt O43186 26-111, E42D)
CRX [3] = target: CRX (Homo sapiens, UniProt O43186 26-111, R41L)
CRX (Homo sapiens, UniProt O43186 26-111, R41L), sequence (O43186 26-111 R41L): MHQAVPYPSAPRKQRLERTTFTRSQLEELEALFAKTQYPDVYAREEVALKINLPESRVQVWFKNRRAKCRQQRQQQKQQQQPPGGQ

CRX (Homo sapiens, UniProt O43186 26-111), sequence (O43186 26-111): as the sequence (O43186 26-111 R41L) above, with L16R counted along it
CRX (Homo sapiens, UniProt O43186 26-111, E42D), sequence (O43186 26-111 E42D): as the sequence (O43186 26-111 R41L) above, with L16R, E17D counted along it

Sequence: GAACGCCC
- binding signal (CRX [1]): 8.05 upbm affinity estimate (log intensity, higher = more binding, comparable within an allelic series)
- binding signal (CRX [2]): 8.12 upbm affinity estimate (log intensity, higher = more binding, comparable within an allelic series)
- binding signal (CRX [3]): 8.13 upbm affinity estimate (log intensity, higher = more binding, comparable within an allelic series)

Sequence: AATTCCAT
- binding signal (CRX [1]): 10.2 upbm affinity estimate (log intensity, higher = more binding, comparable within an allelic series)
- binding signal (CRX [2]): 10.1 upbm affinity estimate (log intensity, higher = more binding, comparable within an allelic series)
- binding signal (CRX [3]): 9.91 upbm affinity estimate (log intensity, higher = more binding, comparable within an allelic series)

Sequence: AGAAGGAG
- binding signal (CRX [1]): 8.23 upbm affinity estimate (log intensity, higher = more binding, comparable within an allelic series)
- binding signal (CRX [2]): 8.28 upbm affinity estimate (log intensity, higher = more binding, comparable within an allelic series)
- binding signal (CRX [3]): 8.25 upbm affinity estimate (log intensity, higher = more binding, comparable within an allelic series)

Sequence: CGGGACCC
- binding signal (CRX [1]): 8.17 upbm affinity estimate (log intensity, higher = more binding, comparable within an allelic series)
- binding signal (CRX [2]): 8.21 upbm affinity estimate (log intensity, higher = more binding, comparable within an allelic series)
- binding signal (CRX [3]): 8.21 upbm affinity estimate (log intensity, higher = more binding, comparable within an allelic series)

Sequence: AGATAATC
- binding signal (CRX [1]): 12.9 upbm affinity estimate (log intensity, higher = more binding, comparable within an allelic series)
- binding signal (CRX [2]): 12.7 upbm affinity estimate (log intensity, higher = more binding, comparable within an allelic series)
- binding signal (CRX [3]): 12.7 upbm affinity estimate (log intensity, higher = more binding, comparable within an allelic series)

Sequence: AATAATCT
- binding signal (CRX [1]): 12.7 upbm affinity estimate (log intensity, higher = more binding, comparable within an allelic series)
- binding signal (CRX [2]): 12.7 upbm affinity estimate (log intensity, higher = more binding, comparable within an allelic series)
- binding signal (CRX [3]): 12.6 upbm affinity estimate (log intensity, higher = more binding, comparable within an allelic series)

Sequence: AAGTATAA
- binding signal (CRX [1]): 10.6 upbm affinity estimate (log intensity, higher = more binding, comparable within an allelic series)
- binding signal (CRX [2]): 10.5 upbm affinity estimate (log intensity, higher = more binding, comparable within an allelic series)
- binding signal (CRX [3]): 10.2 upbm affinity estimate (log intensity, higher = more binding, comparable within an allelic series)

Sequence: CCACCGAG
- binding signal (CRX [1]): 8.14 upbm affinity estimate (log intensity, higher = more binding, comparable within an allelic series)
- binding signal (CRX [2]): 8.21 upbm affinity estimate (log intensity, higher = more binding, comparable within an allelic series)
- binding signal (CRX [3]): 8.2 upbm affinity estimate (log intensity, higher = more binding, comparable within an allelic series)

Sequence: CACCAGGC
- binding signal (CRX [1]): 8.58 upbm affinity estimate (log intensity, higher = more binding, comparable within an allelic series)
- binding signal (CRX [2]): 8.49 upbm affinity estimate (log intensity, higher = more binding, comparable within an allelic series)
- binding signal (CRX [3]): 8.39 upbm affinity estimate (log intensity, higher = more binding, comparable within an allelic series)

Sequence: GCTTAAGC
- binding signal (CRX [1]): 12.8 upbm affinity estimate (log intensity, higher = more binding, comparable within an allelic series)
- binding signal (CRX [2]): 12.7 upbm affinity estimate (log intensity, higher = more binding, comparable within an allelic series)
- binding signal (CRX [3]): 11.7 upbm affinity estimate (log intensity, higher = more binding, comparable within an allelic series)

Sequence: GATTATAA
- binding signal (CRX [1]): 12.7 upbm affinity estimate (log intensity, higher = more binding, comparable within an allelic series)
- binding signal (CRX [2]): 12.6 upbm affinity estimate (log intensity, higher = more binding, comparable within an allelic series)
- binding signal (CRX [3]): 12.6 upbm affinity estimate (log intensity, higher = more binding, comparable within an allelic series)

Sequence: CGTATACG
- binding signal (CRX [1]): 8.46 upbm affinity estimate (log intensity, higher = more binding, comparable within an allelic series)
- binding signal (CRX [2]): 8.43 upbm affinity estimate (log intensity, higher = more binding, comparable within an allelic series)
- binding signal (CRX [3]): 8.43 upbm affinity estimate (log intensity, higher = more binding, comparable within an allelic series)

Sequence: GCTATTTA
- binding signal (CRX [1]): 10.3 upbm affinity estimate (log intensity, higher = more binding, comparable within an allelic series)
- binding signal (CRX [2]): 10.1 upbm affinity estimate (log intensity, higher = more binding, comparable within an allelic series)
- binding signal (CRX [3]): 10 upbm affinity estimate (log intensity, higher = more binding, comparable within an allelic series)

Sequence: CATGACAG
- binding signal (CRX [1]): 8.34 upbm affinity estimate (log intensity, higher = more binding, comparable within an allelic series)
- binding signal (CRX [2]): 8.16 upbm affinity estimate (log intensity, higher = more binding, comparable within an allelic series)
- binding signal (CRX [3]): 8.25 upbm affinity estimate (log intensity, higher = more binding, comparable within an allelic series)

Sequence: GGAGACCC
- binding signal (CRX [1]): 8.12 upbm affinity estimate (log intensity, higher = more binding, comparable within an allelic series)
- binding signal (CRX [2]): 8.25 upbm affinity estimate (log intensity, higher = more binding, comparable within an allelic series)
- binding signal (CRX [3]): 8.36 upbm affinity estimate (log intensity, higher = more binding, comparable within an allelic series)

Sequence: GATAAACC
- binding signal (CRX [1]): 11.4 upbm affinity estimate (log intensity, higher = more binding, comparable within an allelic series)
- binding signal (CRX [2]): 11.1 upbm affinity estimate (log intensity, higher = more binding, comparable within an allelic series)
- binding signal (CRX [3]): 10.9 upbm affinity estimate (log intensity, higher = more binding, comparable within an allelic series)

Sequence: CACGGCGA
- binding signal (CRX [1]): 8.27 upbm affinity estimate (log intensity, higher = more binding, comparable within an allelic series)
- binding signal (CRX [2]): 8.25 upbm affinity estimate (log intensity, higher = more binding, comparable within an allelic series)
- binding signal (CRX [3]): 8.27 upbm affinity estimate (log intensity, higher = more binding, comparable within an allelic series)

Sequence: CACTAATC
- binding signal (CRX [1]): 12.8 upbm affinity estimate (log intensity, higher = more binding, comparable within an allelic series)
- binding signal (CRX [2]): 12.6 upbm affinity estimate (log intensity, higher = more binding, comparable within an allelic series)
- binding signal (CRX [3]): 12 upbm affinity estimate (log intensity, higher = more binding, comparable within an allelic series)

Sequence: AGTGTGTC
- binding signal (CRX [1]): 8.28 upbm affinity estimate (log intensity, higher = more binding, comparable within an allelic series)
- binding signal (CRX [2]): 8.38 upbm affinity estimate (log intensity, higher = more binding, comparable within an allelic series)
- binding signal (CRX [3]): 8.38 upbm affinity estimate (log intensity, higher = more binding, comparable within an allelic series)

Sequence: GAACGTTC
- binding signal (CRX [1]): 8.02 upbm affinity estimate (log intensity, higher = more binding, comparable within an allelic series)
- binding signal (CRX [2]): 7.99 upbm affinity estimate (log intensity, higher = more binding, comparable within an allelic series)
- binding signal (CRX [3]): 8.07 upbm affinity estimate (log intensity, higher = more binding, comparable within an allelic series)

Sequence: ATAAAACC
- binding signal (CRX [1]): 10.7 upbm affinity estimate (log intensity, higher = more binding, comparable within an allelic series)
- binding signal (CRX [2]): 10.4 upbm affinity estimate (log intensity, higher = more binding, comparable within an allelic series)
- binding signal (CRX [3]): 10.2 upbm affinity estimate (log intensity, higher = more binding, comparable within an allelic series)

Sequence: ACTAATCT
- binding signal (CRX [1]): 13.1 upbm affinity estimate (log intensity, higher = more binding, comparable within an allelic series)
- binding signal (CRX [2]): 13.1 upbm affinity estimate (log intensity, higher = more binding, comparable within an allelic series)
- binding signal (CRX [3]): 12.7 upbm affinity estimate (log intensity, higher = more binding, comparable within an allelic series)

Sequence: CGGGTCAC
- binding signal (CRX [1]): 7.89 upbm affinity estimate (log intensity, higher = more binding, comparable within an allelic series)
- binding signal (CRX [2]): 8.08 upbm affinity estimate (log intensity, higher = more binding, comparable within an allelic series)
- binding signal (CRX [3]): 8.09 upbm affinity estimate (log intensity, higher = more binding, comparable within an allelic series)

Sequence: AGATTATA
- binding signal (CRX [1]): 12.9 upbm affinity estimate (log intensity, higher = more binding, comparable within an allelic series)
- binding signal (CRX [2]): 12.8 upbm affinity estimate (log intensity, higher = more binding, comparable within an allelic series)
- binding signal (CRX [3]): 12.8 upbm affinity estimate (log intensity, higher = more binding, comparable within an allelic series)

Sequence: ATAACCCC
- binding signal (CRX [1]): 10.6 upbm affinity estimate (log intensity, higher = more binding, comparable within an allelic series)
- binding signal (CRX [2]): 10.4 upbm affinity estimate (log intensity, higher = more binding, comparable within an allelic series)
- binding signal (CRX [3]): 10.2 upbm affinity estimate (log intensity, higher = more binding, comparable within an allelic series)

Sequence: GCGTGACC
- binding signal (CRX [1]): 8.46 upbm affinity estimate (log intensity, higher = more binding, comparable within an allelic series)
- binding signal (CRX [2]): 8.49 upbm affinity estimate (log intensity, higher = more binding, comparable within an allelic series)
- binding signal (CRX [3]): 8.39 upbm affinity estimate (log intensity, higher = more binding, comparable within an allelic series)

Sequence: CGAGCACG
- binding signal (CRX [1]): 8.2 upbm affinity estimate (log intensity, higher = more binding, comparable within an allelic series)
- binding signal (CRX [2]): 8.12 upbm affinity estimate (log intensity, higher = more binding, comparable within an allelic series)
- binding signal (CRX [3]): 8.16 upbm affinity estimate (log intensity, higher = more binding, comparable within an allelic series)

Sequence: GAATAAAC
- binding signal (CRX [1]): 10 upbm affinity estimate (log intensity, higher = more binding, comparable within an allelic series)
- binding signal (CRX [2]): 9.83 upbm affinity estimate (log intensity, higher = more binding, comparable within an allelic series)
- binding signal (CRX [3]): 9.51 upbm affinity estimate (log intensity, higher = more binding, comparable within an allelic series)

Sequence: CCTCGCCC
- binding signal (CRX [1]): 8.43 upbm affinity estimate (log intensity, higher = more binding, comparable within an allelic series)
- binding signal (CRX [2]): 8.52 upbm affinity estimate (log intensity, higher = more binding, comparable within an allelic series)
- binding signal (CRX [3]): 8.44 upbm affinity estimate (log intensity, higher = more binding, comparable within an allelic series)

Sequence: ACAGGCAC
- binding signal (CRX [1]): 8.14 upbm affinity estimate (log intensity, higher = more binding, comparable within an allelic series)
- binding signal (CRX [2]): 8.14 upbm affinity estimate (log intensity, higher = more binding, comparable within an allelic series)
- binding signal (CRX [3]): 8.23 upbm affinity estimate (log intensity, higher = more binding, comparable within an allelic series)

Sequence: GACGCTAC
- binding signal (CRX [1]): 8.4 upbm affinity estimate (log intensity, higher = more binding, comparable within an allelic series)
- binding signal (CRX [2]): 8.38 upbm affinity estimate (log intensity, higher = more binding, comparable within an allelic series)
- binding signal (CRX [3]): 8.27 upbm affinity estimate (log intensity, higher = more binding, comparable within an allelic series)

Sequence: CGAACCTC
- binding signal (CRX [1]): 8.5 upbm affinity estimate (log intensity, higher = more binding, comparable within an allelic series)
- binding signal (CRX [2]): 8.36 upbm affinity estimate (log intensity, higher = more binding, comparable within an allelic series)
- binding signal (CRX [3]): 8.33 upbm affinity estimate (log intensity, higher = more binding, comparable within an allelic series)

Sequence: ACACTACC
- binding signal (CRX [1]): 8.32 upbm affinity estimate (log intensity, higher = more binding, comparable within an allelic series)
- binding signal (CRX [2]): 8.19 upbm affinity estimate (log intensity, higher = more binding, comparable within an allelic series)
- binding signal (CRX [3]): 8.34 upbm affinity estimate (log intensity, higher = more binding, comparable within an allelic series)

Sequence: AATATTAC
- binding signal (CRX [1]): 10.1 upbm affinity estimate (log intensity, higher = more binding, comparable within an allelic series)
- binding signal (CRX [2]): 9.84 upbm affinity estimate (log intensity, higher = more binding, comparable within an allelic series)
- binding signal (CRX [3]): 9.61 upbm affinity estimate (log intensity, higher = more binding, comparable within an allelic series)

Sequence: AATCCAAC
- binding signal (CRX [1]): 10.9 upbm affinity estimate (log intensity, higher = more binding, comparable within an allelic series)
- binding signal (CRX [2]): 10.8 upbm affinity estimate (log intensity, higher = more binding, comparable within an allelic series)
- binding signal (CRX [3]): 10.7 upbm affinity estimate (log intensity, higher = more binding, comparable within an allelic series)

Sequence: ACGGTCCG
- binding signal (CRX [1]): 8.25 upbm affinity estimate (log intensity, higher = more binding, comparable within an allelic series)
- binding signal (CRX [2]): 8.46 upbm affinity estimate (log intensity, higher = more binding, comparable within an allelic series)
- binding signal (CRX [3]): 8.16 upbm affinity estimate (log intensity, higher = more binding, comparable within an allelic series)
